# Experimental data published in PubChem BioAssay (NCATS).
# Inconclusive results are not listed. Active and inactive are the calls of the source. Unless noted, the rule behind the calls is not given here.
# How the values were obtained:
# [1] = qHTS profiling of the MIPE4 collection as inhibitors of Plasmodium falciparum (3D7) proliferation (AID 743344);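 note: scaled between DMSO vehicle wells and 0.29 µM artemisinin as full inhibition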; settings: P. falciparum 3D7 in erythrocytes, SYBR Green DNA fluorescence, 72 h; at 28.5 µM unless noted
# How it was run: (§1)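 Parasite DNA was quantified by SYBR Green I fluorescence (ex 485, em 535 nm) after overnight lysis in saponin/Triton buffer at room temperature. Cultures at 0.3% parasitemia and 2.5% hematocrit were first exposed to compound for 72 h at 37 C; signals were normalised to artemisinin (0.29 uM) and vehicle wells.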
# [2] = qHTS profiling of the MIPE4 collection as inhibitors of Plasmodium falciparum (DD2) proliferation (AID 743345); settings: P. falciparum Dd2 in erythrocytes, SYBR Green DNA, 72 h; at 28.5 µM unless noted
# How it was run: as §1
# [3] = qHTS profiling of the MIPE4 collection as inhibitors of Plasmodium falciparum (DD2) proliferation (Rep 2) (AID 743346); settings: P. falciparum Dd2 in erythrocytes, SYBR Green DNA, 72 h; at 28.5 µM unless noted
# How it was run: as §1
# [4] = qHTS profiling of the MIPE4 collection as inhibitors of Plasmodium falciparum (HB3) proliferation (AID 743347);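 note: plate controls were DMSO vehicle wells for no effect and artemisinin wells for full effect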; settings: P. falciparum HB3 in erythrocytes, SYBR Green DNA, 72 h; at 28.5 µM unless noted
# How it was run: as §1
# [5] = High-throughput drug toxicity screening in the BPDCN cell line Gen2.2 (AID 1224824); settings: Gen2.2 BPDCN cells; at 45.8 µM (top of the series) unless noted;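 note: cells exposed to compounds for 48 h before reading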
# How it was run: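 Gen2.2 cells, 500 per well in phenol red-free RPMI with 10% FBS, exposed to compounds 48 h at 37 C, 5% CO2; viability by CellTiter-Glo luminescence. Percent activity scaled to DMSO (100%) and 9.2 uM bortezomib final (0%).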
# [6] = High-throughput drug toxicity screening in the BPDCN cell line Cal-1 (AID 1224825); settings: Cal-1 BPDCN cell viability, qHTS; at 45.8 µM (top of the series) unless noted
# How it was run: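 CellTiter-Glo luminescence after 48 h compound exposure; percent activity scaled with DMSO as 100% and bortezomib (9.2 uM final) as 0%. Cal-1 cells seeded at 500/well in RPMI, 10% FBS, no phenol red.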
# [7] = qHTS assay for measurement of the activity of small molecule inhibitors on Zika virus induced Caspase-3 activity in human iPSC derived neural progenitor cells (hNPCs) (AID 1224857; active = well fitted inhibition curve with a large enough effect; note: % of control where 0% means no effect; nearly all actives have a fitted effect of over 65% in size)
# How it was run: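 Caspase-3/7 induction by a 6-hour ZIKV infection was quantified with a luminescent Caspase-Glo 3/7 reagent incubated 30 minutes at room temperature. Compounds were preincubated with hNPCs for 1 hour; inhibition was calculated against uninfected and infected control wells.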
# [8] = qHTS assay for measurement of the activity of small molecule inhibitors on Zika virus induced Caspase-3 activity in human astrocytoma cells (AID 1224859; active = well fitted inhibition curve with a large enough effect;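 note: plate controls were ZIKV-infected untreated cells for no effect and uninfected cells for full effect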)
# How it was run: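 In SNB-19 cells plated at 250 cells/well and grown 16-20 h, compounds were applied 1 h before ZIKV (2 FFU/cell). Six hours later caspase-3/7 luminescence was recorded.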
# [9] = qHTS Screen of the MIPE 4.0 Collection Against Ewings Sarcoma (RDES) (AID 1259252; active = well fitted inhibition curve with a large enough effect; note: nearly all actives have a fitted effect of over 35% in size; note: potency is the fitted concentration of half-maximal effect)
# How it was run: (§2)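 Viability screen: 48 h incubation at 37C, 95% humidity, 5% CO2 with serially titrated compound, followed by CellTiter-Glo readout.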
# [10] = qHTS Screen of the MIPE 4.0 Collection Against Ewings Sarcoma (TC71) (AID 1259253; active = well fitted inhibition curve with a large enough effect; note: nearly all actives have a fitted effect of over 40% in size; note: potency is the fitted concentration of half-maximal effect)
# How it was run: as §2
# [11] = qHTS Screen of the MIPE 4.0 Collection Against Ewings Sarcoma (EW8) (AID 1259255; active = well fitted inhibition curve with a large enough effect; note: nearly all actives have a fitted effect of over 35% in size; note: potency is the fitted concentration of half-maximal effect;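 for viability: 100% = DMSO-treated cells and 0% = medium-only wells without cells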)
# How it was run: as §2
Compound,"parasite growth, % of DMSO control [1] [%]","parasite growth remaining, % of DMSO control (lower = more inhibition) [2] [%]","parasite growth, % of control (lower = inhibition) [3] [%]","growth, % of control [4] [%]","cell viability, % of control (lower = more cytotoxic) [5] [%]",viability (% of control) [6] [%],Potency [7],Potency [8],Potency [9],Potency [10],Potency [11]
C#C[C@]1(O)CC[C@@H]2[C@@H]3CCC4=CC(=O)CC[C@@H]4[C@H]3CC[C@@]21CC,28,79.2,51.5,61.1,146,114,inactive,inactive,inactive,inactive,inactive
CC(C(C)N1CC(=O)NC(=O)C1)N1CC(=O)NC(=O)C1 (stereo unspecified),88.4,80.3,105,98.2,158,27.4,inactive,inactive,0.743 µM (active),0.59 µM (active),0.743 µM (active)
CNC(=O)c1cccc(-c2ccc3c(N4CCOC[C@H]4C)nc(N4CCOC[C@H]4C)nc3n2)c1,8.56,17.5,9.01,5.12,20.8,20.9,inactive,inactive,0.0833 µM (active),0.0662 µM (active),0.0935 µM (active)
CC(Cc1ccc(O)c(O)c1)(NN)C(=O)O (stereo unspecified),54.5,15.4,75.5,54.9,108,91.3,inactive,inactive,inactive,inactive,inactive
CC(C)(N)c1ccc(-c2nc3ccccc3nc2-c2ccccc2)cc1,21.6,18.1,26.5,18.5,8.3,4.03,inactive,inactive,26.4 µM (active),26.4 µM (active),20.9 µM (active)
C=CC1=C(C(=O)O)N2C(=O)[C@@H](NC(=O)C(=NO)c3csc(N)n3)[C@H]2SC1,92.8,95.1,–,68.4,116,105,inactive,inactive,inactive,inactive,inactive
OCCN1C[C@H](O)[C@@H](O)[C@H](O)[C@@H]1CO,96.1,131,85.5,97.8,122,103,inactive,inactive,inactive,inactive,inactive
C=C1C(=O)O[C@H]2[C@@H]1CCC(C)=CCC[C@@]1(C)O[C@@H]21,39.5,75.8,–,31.2,2.53,2.31,inactive,inactive,20.9 µM (active),10.5 µM (active),9.35 µM (active)
